PubChem BioAssay (NCI)
About 83,000 compounds went through this panel and 20% of them were active in at least one assay; those are over-represented in the sample as a whole.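 96-well plates, one dose, 48 hours. Percent growth reported; active if below 10.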 A number with no mark means an inactive call. Activity calls are given as the source filed them.

Tests used:
Test in all cases: NCI-60 one-dose screen, 48 h (100 = growth as untreated, 0 = no growth, -100 = all killed)
Conditions in all cases: 10 µM unless noted
[1] = system: NCI-H23 lung
[2] = system: NCI-H226 lung
[3] = system: NCI-H322M lung
[4] = system: HOP-62 NSCLC
[5] = system: NCI-H460 lung
[6] = system: HOP-92 NSCLC
[7] = system: NCI-H522 lung
[8] = system: A549/ATCC NSCLC
[9] = system: 786-0 renal
[10] = system: COLO 205 colon
[11] = system: DU-145 prostate
[12] = system: K-562 leukemia
[13] = system: MALME-3M melanoma
[14] = system: MDA-MB-231 breast
[15] = system: RXF 393 renal
[16] = system: SF-268 CNS
[17] = system: SF-295 CNS
[18] = system: SF-539 CNS
[19] = system: UACC-257 melanoma
[20] = system: M14 melanoma

CCn1cc(C(=O)O)c(=O)c2cc(F)c(N3CCN(CC(=O)Nc4ccc(/C(C)=N/OC)cc4)CC3)cc21
growth [1]: 90.6% | growth [2]: 97.9% | growth [3]: 80.2% | growth [4]: 88.8% | growth [5]: 104% | growth [6]: 84.8% | growth [7]: 84.8% | growth [8]: 95.8% | growth [9]: 91.7% | growth [10]: 102% | growth [11]: 104% | growth [12]: 92.5% | growth [13]: 103% | growth [14]: 85.9% | growth [15]: 100% | growth [16]: 94.1% | growth [17]: 92.3% | growth [18]: 92.7% | growth [19]: 91.3% | growth [20]: 99.4%

CO[C@@]12C=C[C@@]34CCC(=O)N3c3ccccc3[C@@H](O1)C4C2
growth [1]: 99.9% | growth [2]: 96.8% | growth [3]: 99.8% | growth [4]: 97.7% | growth [5]: 104% | growth [6]: 93% | growth [7]: 92.7% | growth [8]: 98.4% | growth [9]: 101% | growth [10]: 105% | growth [11]: 111% | growth [12]: 97.5% | growth [13]: 98% | growth [14]: 100% | growth [15]: 107% | growth [16]: 98.4% | growth [17]: 109% | growth [18]: 102% | growth [19]: 101% | growth [20]: 99.5%

NC[C@@H]1CCN(c2cc3c(cc2F)c(=O)n(N)c(=O)n3Cc2ccc(-c3ccccc3)cc2)C1
growth [1]: 87.2% | growth [2]: 91.1% | growth [3]: 96.8% | growth [4]: 77.4% | growth [5]: 99.7% | growth [6]: 73.6% | growth [7]: 68.8% | growth [8]: 89.6% | growth [9]: 66.2% | growth [10]: 88.6% | growth [11]: 102% | growth [12]: -44% (active) | growth [13]: 121% | growth [14]: 89.7% | growth [15]: 74.7% | growth [16]: 83.1% | growth [17]: 96.5% | growth [18]: 90% | growth [19]: 112% | growth [20]: 68.8%

C#CCN1C(=O)c2ccccc2N(CC#C)C12CCN(Cc1cn(CC(=O)Nc3ccccc3C(N)=O)nn1)CC2
growth [1]: 78.4% | growth [2]: 83.2% | growth [3]: 85% | growth [4]: 104% | growth [5]: 89.7% | growth [6]: 107% | growth [7]: 67.7% | growth [8]: 92.3% | growth [9]: 81.1% | growth [10]: 99.9% | growth [11]: 98.7% | growth [12]: 92.4% | growth [13]: 102% | growth [14]: 89.9% | growth [15]: 90.5% | growth [16]: 91.7% | growth [17]: 85.5% | growth [18]: 91.5% | growth [19]: 103% | growth [20]: 89.3%

O=c1cc(/C=N\Nc2nc(-c3ccc(Cl)cc3Cl)cs2)c2cc(Cl)ccc2o1
growth [1]: 85.3% | growth [2]: 87.9% | growth [3]: 95.3% | growth [4]: 80.3% | growth [5]: 96.1% | growth [6]: 82.2% | growth [7]: 88.6% | growth [8]: 88.3% | growth [9]: 96.9% | growth [10]: 107% | growth [11]: 102% | growth [12]: 84.1% | growth [13]: 116% | growth [14]: 82.8% | growth [15]: 114% | growth [16]: 101% | growth [17]: 95.2% | growth [18]: 94.3% | growth [19]: 99.2% | growth [20]: 91.4%

CCCn1cc(/C=N\N=C2\C(=O)Nc3ccc(C)cc32)c2ccccc21
growth [1]: 48% | growth [2]: 92% | growth [3]: 47.8% | growth [4]: 75.3% | growth [5]: 32.1% | growth [6]: 37.4% | growth [7]: 13.8% | growth [8]: 63.9% | growth [9]: 64.5% | growth [10]: -16.2% (active) | growth [11]: 66.4% | growth [12]: 17.6% | growth [13]: 51.7% | growth [14]: 34.4% | growth [15]: 11.4% | growth [16]: 46.6% | growth [17]: 71.1% | growth [18]: 33.9% | growth [19]: 58.8% | growth [20]: 56.3%

CCCCC(=O)Nc1c(C(=O)Nc2ccccc2)sc2nc3c(cc12)C(OC(=O)CCCC)CCC3 (stereo not given)
growth [1]: 95.6% | growth [2]: 92.6% | growth [3]: 113% | growth [4]: 101% | growth [5]: 85.9% | growth [6]: 84.4% | growth [7]: 77% | growth [8]: 105% | growth [9]: 84.1% | growth [10]: 90.3% | growth [11]: 87.9% | growth [12]: 85.3% | growth [13]: 105% | growth [14]: 87.9% | growth [15]: 95.2% | growth [16]: 85.7% | growth [17]: 101% | growth [18]: 94.7% | growth [19]: 110% | growth [20]: 97.5%

C=C1C(=O)O[C@H]2[C@H]1CC/C(COC(=O)c1c[nH]c3ccccc13)=C\CC[C@@]1(C)O[C@@H]21
growth [1]: -52.9% (active) | growth [2]: -78.3% (active) | growth [3]: 16% | growth [4]: -43.3% (active) | growth [5]: 2.46% (active) | growth [6]: -59.7% (active) | growth [7]: -66.7% (active) | growth [8]: -7.16% (active) | growth [9]: -92% (active) | growth [10]: -53.5% (active) | growth [11]: -68.6% (active) | growth [12]: -16.1% (active) | growth [13]: -73.7% (active) | growth [14]: -68.8% (active) | growth [15]: -90.6% (active) | growth [16]: -40.8% (active) | growth [17]: 50.2% | growth [18]: -61.3% (active) | growth [19]: -58.8% (active) | growth [20]: -64.7% (active)
